About 83,000 compounds went through this panel and 20% of them were active in at least one assay; those are over-represented in the sample as a whole.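 Plates (96-well) were seeded with cells, treated with compound at one concentration, and incubated for 48 hours before percent growth was determined.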 Values without a mark were called inactive. The source made the active and inactive calls. How the source made its calls: active means growth percent below 10; inactive means the rest.
System: HL-60(TB) leukemia
Experiment: NCI-60 one-dose screen, 48 h (100 = growth as untreated, 0 = no growth, -100 = all killed)
Settings: 10 µM unless noted

Row | SMILES | growth
1 | COc1cc(C2=Nc3c/c(=C\c4c(O)[nH]c5ccc(Cl)cc45)ccc3=N2)cc(OC)c1OC | 11.8%
2 | COc1ccc(C(=O)C/C(=C\c2ccc(Cl)cc2)C(=O)NCc2ccccc2)cc1 | 73.8%
3 | COc1cccc(C(=O)OCCn2nc3c4c(cccc42)C(=O)c2ccccc2-3)c1O | 0.071% (active)
4 | CC(C)C[C@H](C(=O)N[C@@H](C)C(N)=O)N1CC=CCN(O)S1(=O)=O | 110% [5 µM]
5 | COc1ccc(-c2cn(-c3ccc(Cl)cc3)c(SCC(=O)c3ccc([N+](=O)[O-])cc3)n2)cc1 | 84%
6 | CCNCc1ccc(O)c2ncccc12 | 13.1%
7 | Brc1ccsc1Br | 102%
8 | COc1ccc(CN2c3ccccc3Oc3ccccc32)cc1F | 54.1%
9 | COc1ccc(-n2cc(COc3ccc4c5ccnc(C)c5n(CC(C)C)c4c3)nn2)cc1 | -10.6% (active)
10 | CCN1CCN(c2nc(NCCCNc3ccnc4cc(Cl)ccc34)c3ccccc3n2)CC1 | -51.4% (active)
11 | Cc1ccc(C23CCC(=O)N2CCc2cncn23)cc1 (centres undefined) | 95.7%
12 | C=C1C(=O)O[C@H]2[C@H]1CC/C(COC(=O)C(=O)c1c[nH]c3ccc(Cl)cc13)=C\CC[C@@]1(C)O[C@@H]21 | -44.6% (active)
13 | O=[N+]([O-])C1=C(c2ccccc2)SC=C(c2ccccc2)S1 | 70.9%
14 | Cc1nnc(/N=C2\NC(=O)/C(=C/c3ccsc3)S2)s1 | 102%
15 | Nc1nc2ccccc2c2c(=O)c3cc(Cl)ccc3sc12 | 103%
16 | O=C(C[C@@]1(O)C(=O)Nc2c(Cl)ccc(Cl)c21)c1ccc(C2CC2)cc1 | -17.8% (active)
17 | COc1ccc2c(c1)C(=O)/C(=C/c1cccc(OCC(=O)c3ccc([N+](=O)[O-])cc3)c1)CO2 | -46.6% (active)
18 | O=C1/C(=C/c2ccc([N+](=O)[O-])o2)Oc2ccc(Cl)cc21 | -21.3% (active)
19 | CC1(C)CC(=O)C2=C(C1)Nc1cc3c(cc1C2c1ccc(F)cc1)OCO3 (centres undefined) | 90.2%
20 | COc1cccc(C=Nc2cc(C(C)C)c(O)cc2C)c1O | 85.9%

Row | SMILES | growth
21 | Cn1cnc([N+](=O)[O-])c1/C=C1\Oc2ccc(Cl)cc2C1=O | 60%
22 | CC1=NN(c2cccc(Cl)c2)C(=O)/C1=C\c1cn(-c2nc(N3CCOCC3)nc(N3CCOCC3)n2)c2ccccc12 | 99.1%
23 | CCOC(=O)N1C/C(=C/c2ccc(F)cc2)C(=O)/C(=C/c2ccc(F)cc2)C1 | 4.58% (active)
24 | C=C(C)[C@H]1CC/C(C)=C/CC[C@]2(C)O[C@H]2CC/C(C=O)=C\C1O (some centres undefined) | 253%
25 | Cc1nc2ccccc2c(C(=O)O)c1O | 186%
26 | COC(=O)C1NC(=S)N(c2ccc(Cl)cc2)C1/C=C/c1ccccc1 (centres undefined) | 92.8%
27 | C/C(=C\CCc1ccoc1)CC/C=C(\C)CCCN1CCSCC1 | 73.9%
28 | O=C1C(Cl)=C(Cl)C(=O)c2c1nc1n2CCCC1 | 74.8%
29 | O=[N+]([O-])c1cccc(C(c2ccccc2)c2ccccc2)c1 | 88.9%
30 | Cn1c2c(c3ccc(Cl)c(Cl)c31)C(C#N)C(C)(C)NC2=O (centres undefined) | 69.3%
31 | Nc1c(Br)cc(O)c2c1C(=O)c1ccccc1C2=O | 41.9%
32 | C=C(C)[C@@H]1CC[C@]2(C(=O)N3CCNCC3)CC[C@]3(C)[C@H](CC[C@@H]4[C@@]5(C)C/C(=C/c6ccncc6)C(=O)C(C)(C)[C@@H]5CC[C@]43C)[C@@H]12 | 99.7%
33 | CN1CCN(C(=S)S)CC1 | 111%
34 | CCOC(=O)c1c(C)oc2ncnc(N3CCN(C(=O)COc4ccc(C(C)(C)C)cc4)CC3)c12 | 73.9%
35 | CNCCCNc1nc2ccccc2c2c(=O)c3cc(Cl)ccc3sc12 | -55.2% (active)
36 | COc1ccc2c(c1)/C(=C/c1c(-c3cc(OC)c(OC)c(OC)c3)nc3sccn13)C(=O)N2 | 83.4%
37 | COc1nc(N)nc(-n2c(-c3ccc(C)cc3)nc3ccccc32)c1NCc1ccc(C)cc1 | 101%
38 | Cn1cc(-c2csc(-c3cn(C)c4ccc(F)cc34)n2)c2cnccc21 | -44.8% (active)
39 | COc1cc(-c2ccc(-c3ccc(C(=N)N)cc3)s2)cc(OC)c1OC | 3.15% (active)
